Measured values as given in PubChem BioAssay.

The compounds below were run against NADPH oxidase 2 (Homo sapiens) (UniProt P04839) (assay: compounds shifting NOX2 Amplex Red fluorescence – cell-based, HEK293-NOX2, PMA-stimulated, NOX inhibitor project, primary screen (AID 1159; further: test concentration not given here)). Details: 45 min, higher = more signal, called active from +8 up or from −8 down.
NADPH oxidase 2 (Homo sapiens), sequence (P04839 whole entry, looked up): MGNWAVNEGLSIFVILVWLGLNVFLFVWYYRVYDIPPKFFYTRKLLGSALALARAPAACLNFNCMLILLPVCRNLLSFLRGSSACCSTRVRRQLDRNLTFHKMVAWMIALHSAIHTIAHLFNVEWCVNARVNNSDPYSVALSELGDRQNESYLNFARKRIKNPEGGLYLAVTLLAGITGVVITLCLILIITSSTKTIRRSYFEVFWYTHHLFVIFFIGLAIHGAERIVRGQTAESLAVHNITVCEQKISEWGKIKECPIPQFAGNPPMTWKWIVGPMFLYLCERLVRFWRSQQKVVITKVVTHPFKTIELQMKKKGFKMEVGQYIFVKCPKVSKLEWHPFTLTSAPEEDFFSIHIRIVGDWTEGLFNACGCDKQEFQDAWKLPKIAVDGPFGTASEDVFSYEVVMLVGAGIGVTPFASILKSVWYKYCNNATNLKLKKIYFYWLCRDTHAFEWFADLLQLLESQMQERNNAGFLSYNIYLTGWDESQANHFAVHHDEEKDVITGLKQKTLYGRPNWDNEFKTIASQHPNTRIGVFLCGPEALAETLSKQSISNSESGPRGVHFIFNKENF

z-score, inactive:
O=C1[C@@H]2[C@@H](CC(COc3ccccc3)=C([C@H](O)CCc3ccccc3)[C@@H]2CO)C(=O)N1Cc1ccccc1 -2.32
COCCOC(=O)N1C(=O)[C@@]2(c3cc(C#CCC(C(=O)OC)C(=O)OC)ccc31)[C@H](C(N)=O)[C@H]1C(=O)O[C@H](c3ccccc3)[C@H](c3ccccc3)N1[C@@H]2c1ccc(O)cc1 1.29
CN(C)CCCNC(=O)[C@@]1(C)c2ccccc2C(=O)N(Cc2ccc(OC(F)(F)F)cc2)[C@H]1c1ccc(CO)cc1 -0.607
CCCC=C(CCC)[C@@H](NC(=O)OCC(C)C)c1ccc(C(=O)OC)cc1 0.115
COc1ccc(CCNC(=O)[C@@H]2c3ccccc3C(=O)N(Cc3ccccc3OC)[C@H]2c2ccc(CO)cc2)cc1 -1.31
CCCC#C[Si](O[C@H](CC)c1cn(Cc2ccccc2)nn1)(C(C)C)C(C)C 0.442
[N-]=[N+]=NCc1ccccc1[C@@H]1OC(c2ccc(OCCCO)cc2)=N[C@]1(Cc1ccccc1N=[N+]=[N-])C(=O)O -1.51
CN(C)CCCNC(=O)[C@@H]1c2ccccc2C(=O)N(Cc2ccccc2C(F)(F)F)[C@H]1c1ccc(CO)cc1 0.383
C=CCNC(=O)[C@H]1[C@@H]2C(=O)O[C@@H](c3ccccc3)[C@@H](c3ccccc3)N2[C@@H](c2ccc(OCCO)cc2)[C@]12C(=O)Nc1ccccc12 1.87
O=C1O[C@@H](c2ccccc2)[C@@H](c2ccccc2)N2[C@@H](c3ccccc3OCCO)[C@]3(C(=O)Nc4ccc(C#CCCO)cc43)[C@@H](C(=O)NC[C@H](O)c3ccccc3)[C@H]12 1.59
C[C@]1(C(=O)O)c2ccccc2C(=O)N(Cc2cc(F)cc(C(F)(F)F)c2)[C@H]1c1ccc(CO)cc1 0.477

Each compound was assayed against NADPH oxidase 4 (Homo sapiens) (UniProt Q9NPH5) (assay: compounds shifting NOX4 Amplex Red fluorescence – cell-based, HEK293-NOX4, tetracycline-induced, NOX inhibitor project, primary screen (AID 1160)). Details: HEK293-NOX4, Amplex Red H2O2 fluorescence, 45 min; higher = more signal, called active from +8 up or from −8 down.
NADPH oxidase 4 (Homo sapiens), sequence (Q9NPH5 whole entry, looked up): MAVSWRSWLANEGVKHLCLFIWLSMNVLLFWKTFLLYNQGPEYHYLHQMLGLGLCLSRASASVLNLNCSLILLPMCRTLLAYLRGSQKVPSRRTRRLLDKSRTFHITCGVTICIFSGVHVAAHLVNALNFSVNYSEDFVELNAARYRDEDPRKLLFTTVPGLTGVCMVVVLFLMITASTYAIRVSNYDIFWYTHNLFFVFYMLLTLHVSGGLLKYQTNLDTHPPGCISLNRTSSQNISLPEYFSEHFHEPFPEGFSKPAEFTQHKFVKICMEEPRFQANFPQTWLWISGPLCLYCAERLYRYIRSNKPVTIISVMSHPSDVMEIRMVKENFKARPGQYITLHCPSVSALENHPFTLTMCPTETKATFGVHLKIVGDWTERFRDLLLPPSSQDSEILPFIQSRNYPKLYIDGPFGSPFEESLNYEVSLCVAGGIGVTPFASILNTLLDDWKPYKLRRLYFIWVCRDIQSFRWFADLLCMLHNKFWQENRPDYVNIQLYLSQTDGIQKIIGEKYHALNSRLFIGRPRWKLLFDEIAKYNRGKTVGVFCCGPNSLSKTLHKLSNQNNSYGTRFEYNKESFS

z-score, inactive:
[N-]=[N+]=Nc1ccccc1C[C@@]1(C(=O)NCC(O)CO)N=C(c2ccc(OCCCO)cc2)O[C@@H]1c1ccccc1 (stereo partly drawn) 0.662
C=C(CCCC)/C(=C/C[C@H](OC(=O)c1ccncc1)c1cccc(OCCO)c1)c1cnc2ccccc2c1 -0.293
COCCOC(=O)N1C(=O)[C@@]2(c3cc(C#Cc4ccc(OC)cc4)ccc31)[C@H](c1ccc(OCCO)cc1)N1[C@H](c3ccccc3)[C@H](c3ccccc3)OC(=O)[C@H]1[C@@H]2C(=O)NC[C@H](O)c1ccccc1 0.708
CCOC(=O)C1=CC[C@@H](c2ccc(OC)cc2)N(S(=O)(=O)c2ccc(C)cc2)[C@H]1c1ccc(C)cc1 -0.627
COCCOC(=O)N1C(=O)[C@@]2(c3cc(C#CCCO)ccc31)[C@H](c1ccc(OCCO)cc1)N1[C@H](c3ccccc3)[C@H](c3ccccc3)OC(=O)[C@H]1[C@@H]2C(=O)N1CCCCCCC1 1.02
COC(=O)[C@@]1(Cc2ccc(F)cc2)[C@H]2c3cc(C(=O)N4CCCC4)n(Cc4cc(F)cc5c4OCOC5)c3C[C@H]2CN1C(=O)c1ccccc1 0.115
C=C(CCCC)/C(=C/C[C@H](OC(=O)c1ccncc1)c1ccc(OCCO)cc1)c1cnc2ccccc2c1 0.589
C=CCOC(=O)[C@@H]1[C@H]2C(=O)O[C@H](c3ccccc3)[C@H](c3ccccc3)N2[C@H](c2ccc(OCCOC(=O)[C@H]3C[C@H]4C(=O)N5CCC[C@H]5C(=O)N4[C@H]3c3cccc(OCCO)c3)cc2)[C@@]12C(=O)Nc1ccc(I)cc12 0.788
COc1ccc([Si](C)(C)[C@H]2[C@H](CC(=O)N3Cc4ccccc4C[C@H]3CO)O[C@@]3(C(=O)N(C)c4c(Br)cc(C)cc43)[C@@H]2C)cc1 0.794
CCCC[C@H]1OB(O)C[C@H]2C1=C(COc1ccccc1)C[C@H]1C(=O)C=CC(=O)[C@H]12 -1.48
COCCOC(=O)N1C(=O)[C@@]2(c3cc(C#CCC(C(=O)OC)C(=O)OC)ccc31)[C@H](C(=O)Nc1nc3ccccc3s1)[C@H]1C(=O)O[C@H](c3ccccc3)[C@H](c3ccccc3)N1[C@@H]2c1ccc(O)cc1 -1.11
COC(=O)[C@@]1(Cc2ccc(OC)cc2)[C@H]2c3cc(C(=O)N4CCCC4)n(Cc4ccc(Cl)c(C(F)(F)F)c4)c3C[C@H]2CN1C(=O)c1ccccc1 1.28
